The record followed here is PubChem BioAssay (NCI).

Several values for one entry are separate records, joined by “and”; a condition that tells them apart may be missing. Identical values can stand only once. Compounds without any hit were thinned out: in the full panel of roughly 83,000, 20% have a hit.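 48-hour exposure, single concentration, 96-well plates; percent growth endpoint where 0 means no net growth. Active: below 10.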 Activity calls are given as the source filed them.

Test systems include HCT-15 colon; HT29 colon; SNB-75 CNS; U251 CNS; PC-3 prostate; SK-MEL-5 melanoma; UACC-62 melanoma; LOX IMVI melanoma; SK-MEL-28 melanoma; SNB-19 CNS.
Holding throughout (test): NCI-60 one-dose screen, 48 h (100 = growth as untreated, 0 = no growth, -100 = all killed)

Turning to `S=c1nc[nH]c2nc[nH]c12`, the growth with HCT-15 colon (10 µM) is 39.1% (inactive); with HCT-15 colon (50 µM), 15.6% (inactive); in the experiment on HT29 colon (10 µM), 41.7% (inactive); in the experiment on HT29 colon (50 µM), 14.3% (inactive); in the experiment with SNB-75 CNS (10 µM), 55.9% (inactive); in the experiment with SNB-75 CNS (50 µM) it was 43.7% (inactive). Also, the growth with U251 CNS (10 µM) is 51.5% (inactive); in the experiment on U251 CNS (50 µM) it was 36.8% (inactive); with PC-3 prostate (10 µM), 53.5% (inactive); in the experiment with PC-3 prostate (50 µM) it was 43.2% (inactive); in the experiment with SK-MEL-5 melanoma (10 µM) it was 61.8% (inactive); in the experiment on SK-MEL-5 melanoma (50 µM), 12.8% (inactive). For the same compound, the growth was 15.8% (inactive) in the experiment on UACC-62 melanoma (10 µM); 19.8% (inactive) in the experiment with UACC-62 melanoma (50 µM); 15.6% (inactive) and 1.72% (active) in the experiment with UACC-62 melanoma (750 µM); 9.56% (active) in the experiment on LOX IMVI melanoma (10 µM); 6.96% (active) in the experiment with LOX IMVI melanoma (50 µM); 114% (inactive) in the experiment with SK-MEL-28 melanoma (10 µM). Further, the growth with SK-MEL-28 melanoma (50 µM) is 75.6% (inactive).

Regarding `O=c1ccn2c(n1)OC1CC2OC1COC(c1ccccc1)(c1ccccc1)c1ccccc1` (stereo unspecified), the growth in the experiment on HCT-15 colon (10 µM) was 97% (inactive); in the experiment on HCT-15 colon (100 µM) it was 101% (inactive); in the experiment on HT29 colon (10 µM) it was 108% (inactive); in the experiment with HT29 colon (100 µM), 106% (inactive); in the experiment on SNB-75 CNS (10 µM), 107% (inactive); in the experiment on SNB-75 CNS (100 µM), 95.6% (inactive). Besides, the growth with SNB-19 CNS (10 µM) is 111% (inactive); with SNB-19 CNS (100 µM), 91.8% (inactive); in the experiment on U251 CNS (10 µM unless noted), 89.2% [100 µM] (inactive); with PC-3 prostate (10 µM), 84.1% (inactive); with PC-3 prostate (100 µM), 63.1% (inactive); in the experiment with SK-MEL-5 melanoma (10 µM), 100% (inactive). Also, the growth with SK-MEL-5 melanoma (100 µM) was 28.5% (inactive); in the experiment on UACC-62 melanoma (10 µM) it was 103% (inactive); in the experiment with UACC-62 melanoma (100 µM) it was 44.5% (inactive); with SK-MEL-28 melanoma (10 µM) it was 118% (inactive); with SK-MEL-28 melanoma (100 µM), 74.3% (inactive).

Take `N#CC(=S)Nc1ccc(Cl)c(Cl)c1`: the growth in the experiment on HCT-15 colon (10 µM unless noted) is 13.6% (inactive); in the experiment on HT29 colon (10 µM unless noted), 12.5% (inactive); in the experiment on SNB-75 CNS (10 µM unless noted), -3.27% (active); with SNB-19 CNS (10 µM unless noted), 4.95% (active); with U251 CNS (10 µM unless noted), 9.34% (active); in the experiment with PC-3 prostate (10 µM unless noted) it was 23.1% (inactive). The growth with SK-MEL-5 melanoma (10 µM unless noted) is -61.7% (active); with UACC-62 melanoma (10 µM), 5.74% (active); in the experiment with UACC-62 melanoma (100 µM), -12.1% (active) and -100% (active); in the experiment with SK-MEL-28 melanoma (10 µM unless noted) it was 25.2% (inactive).

Take `Nc1nc(N)c2cc(S(=O)(=O)c3ccccc3)ccc2n1`: the growth in the experiment with HCT-15 colon (10 µM unless noted) is 27.9% (inactive) and 25.6% (inactive); in the experiment with HT29 colon (10 µM unless noted), 22.9% (inactive) and 15% (inactive); in the experiment with SNB-75 CNS (10 µM unless noted), 78.7% (inactive) and 76.9% (inactive); in the experiment with SNB-19 CNS (10 µM unless noted) it was 38.4% (inactive) and 49.2% (inactive); in the experiment with U251 CNS (10 µM unless noted) it was 30.5% (inactive) and 30.8% (inactive); in the experiment on PC-3 prostate (10 µM unless noted), 42.9% (inactive) and 52.7% (inactive). The growth is 23.3% (inactive) and 25.3% (inactive) in the experiment with SK-MEL-5 melanoma (10 µM unless noted); 21.5% (inactive) and 53.7% (inactive) with UACC-62 melanoma (10 µM unless noted); 30.6% (inactive) and 19.2% (inactive) in the experiment with LOX IMVI melanoma (10 µM unless noted); 71% (inactive) and 68.9% (inactive) in the experiment on SK-MEL-28 melanoma (10 µM unless noted).

In the case of `CC(C)(C)C1=CC(=O)C(C(C)(C)C)=CC1=O`, the growth is 97.9% (inactive) and 105% (inactive) in the experiment with HCT-15 colon (10 µM unless noted); 109% (inactive) and 99.8% (inactive) in the experiment on HT29 colon (10 µM unless noted); 104% (inactive) and 96.6% (inactive) with SNB-75 CNS (10 µM unless noted); 86.2% (inactive) and 101% (inactive) with SNB-19 CNS (10 µM unless noted); 96.2% (inactive) and 94.2% (inactive) in the experiment on U251 CNS (10 µM unless noted); 90.8% (inactive) and 101% (inactive) in the experiment with PC-3 prostate (10 µM unless noted). For the same compound, the growth in the experiment on SK-MEL-5 melanoma (10 µM unless noted) was 93.5% (inactive) and 108% (inactive); in the experiment with UACC-62 melanoma (10 µM unless noted), 87.1% (inactive) and 99.6% (inactive); in the experiment on LOX IMVI melanoma (10 µM unless noted), 91.6% (inactive) and 99.5% (inactive); in the experiment with SK-MEL-28 melanoma (10 µM unless noted), 114% (inactive) and 109% (inactive).

Turning to `O=C(O)C1CSCN1` (stereo unspecified), the growth is 109% (inactive) and 96.3% (inactive) in the experiment on HCT-15 colon (10 µM unless noted); 104% (inactive) in the experiment on HT29 colon (10 µM unless noted); 109% (inactive) and 73.5% (inactive) with SNB-75 CNS (10 µM unless noted); 105% (inactive) and 94% (inactive) in the experiment on SNB-19 CNS (10 µM unless noted); 104% (inactive) and 97.6% (inactive) in the experiment on U251 CNS (10 µM unless noted); 99.4% (inactive) and 112% (inactive) in the experiment on PC-3 prostate (10 µM unless noted). Also, the growth in the experiment on SK-MEL-5 melanoma (10 µM unless noted) was 135% (inactive); in the experiment with UACC-62 melanoma (10 µM unless noted) it was 105% (inactive) and 96% (inactive); with LOX IMVI melanoma (10 µM unless noted) it was 108% (inactive) and 102% (inactive); in the experiment with SK-MEL-28 melanoma (10 µM unless noted), 117% (inactive) and 114% (inactive).

In the case of `CCOCCC(=O)O`, the growth was 108% (inactive) in the experiment on HCT-15 colon (10 µM unless noted); 104% (inactive) with HT29 colon (10 µM unless noted); 93.3% (inactive) in the experiment on SNB-75 CNS (10 µM unless noted); 109% (inactive) with SNB-19 CNS (10 µM unless noted); 106% (inactive) in the experiment with U251 CNS (10 µM unless noted); 91.7% (inactive) in the experiment with PC-3 prostate (10 µM unless noted). Moreover, the growth in the experiment with SK-MEL-5 melanoma (10 µM unless noted) was 96.1% (inactive); in the experiment with UACC-62 melanoma (10 µM unless noted) it was 102% (inactive); in the experiment on LOX IMVI melanoma (10 µM unless noted), 102% (inactive); in the experiment on SK-MEL-28 melanoma (10 µM unless noted) it was 109% (inactive).

Regarding `COc1cc(NCCCCCCCNC(C)C)c2nccc(C)c2c1`, the growth in the experiment with HCT-15 colon (10 µM unless noted) was 89.2% (inactive) and 58.5% (inactive); in the experiment on HT29 colon (10 µM unless noted) it was 53.7% (inactive) and 14.2% (inactive); in the experiment with SNB-75 CNS (10 µM unless noted), 74.4% (inactive) and 61.1% (inactive); in the experiment on SNB-19 CNS (10 µM unless noted), 90.9% (inactive) and 74.2% (inactive); in the experiment with U251 CNS (10 µM unless noted), 80.8% (inactive) and 61.3% (inactive); with PC-3 prostate (10 µM unless noted), 58.1% (inactive) and 75.9% (inactive). For the same compound, the growth in the experiment with SK-MEL-5 melanoma (10 µM unless noted) is 84.3% (inactive) and 64.8% (inactive); in the experiment with UACC-62 melanoma (10 µM unless noted) it was 88.2% (inactive) and 3.49% (active); with LOX IMVI melanoma (10 µM unless noted), 92.5% (inactive) and 54.7% (inactive); with SK-MEL-28 melanoma (10 µM unless noted) it was 105% (inactive) and 91.4% (inactive).

On to `CCOC(=O)C(N)Cc1cc(I)c(O)c(I)c1` (stereo unspecified), for which the growth in the experiment with HCT-15 colon (10 µM unless noted) was 107% (inactive) and 96.6% (inactive); in the experiment with HT29 colon (10 µM unless noted), 105% (inactive) and 104% (inactive); in the experiment on SNB-75 CNS (10 µM unless noted), 102% (inactive) and 83.8% (inactive); with SNB-19 CNS (10 µM unless noted), 109% (inactive) and 95.9% (inactive); in the experiment on U251 CNS (10 µM unless noted), 104% (inactive) and 110% (inactive); in the experiment with PC-3 prostate (10 µM unless noted), 98.3% (inactive) and 89.8% (inactive). Moreover, the growth with SK-MEL-5 melanoma (10 µM unless noted) is 105% (inactive) and 108% (inactive); in the experiment with UACC-62 melanoma (10 µM unless noted), 101% (inactive) and 97% (inactive); in the experiment with LOX IMVI melanoma (10 µM unless noted), 110% (inactive) and 105% (inactive); in the experiment on SK-MEL-28 melanoma (10 µM unless noted), 111% (inactive) and 116% (inactive).
